Results from PubChem BioAssay (NCI).
Compounds without any hit were thinned out: in the full panel of roughly 79,000, 15% have a hit. Activity calls are given as the source filed them. No stated cut-off is given here; in the data, active means growth inhibition above about 70%; inactive means the rest.

Legend:
[1] = NCI Yeast Anticancer Drug Screen. Data for the rad52 strain (AID 147);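 further: 0% = growth of vehicle-treated control cultures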; conditions: S. cerevisiae rad52 mutant growth inhibition, hits give high values
Outline: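 Yeast strain carrying a DNA damage repair alteration was exposed to test compounds. Growth inhibition was measured relative to vehicle-treated controls.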

[2] = NCI Yeast Anticancer Drug Screen. Data for the rad50EPP+ strain (AID 151);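 further: 0% = growth of vehicle-treated control cultures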; conditions: S. cerevisiae rad50 mutant strain, hits give high values
Outline: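 Yeast strain carrying rad50 alteration (rad50EPP+) exposed to compounds; growth inhibition measured relative to vehicle-treated controls.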

[3] = NCI Yeast Anticancer Drug Screen. Data for the mgt1 strain (AID 153); conditions: S. cerevisiae mgt1 mutant growth inhibition, hits give high values
Outline: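 Yeast mgt1 strain (DNA repair/cell-cycle alteration panel) exposed to compounds; growth inhibition measured relative to vehicle-treated controls.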

[4] = NCI Yeast Anticancer Drug Screen. Data for the rad50 strain (AID 155);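 further: 0% = growth of vehicle-only cultures of the same strain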; conditions: S. cerevisiae rad50 strain growth inhibition, hits give high values
Outline: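 Compounds were tested on a yeast strain with an engineered DNA damage repair alteration; the reported value is growth inhibition normalised to vehicle treatment.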

[5] = NCI Yeast Anticancer Drug Screen. Data for the mec2-1 strain (AID 157); conditions: S. cerevisiae mec2-1 strain, hits give high values
Outline: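 mec2-1 yeast strain, carrying an alteration in DNA damage repair or cell cycle control, was exposed to compounds; growth inhibition was measured relative to vehicle-treated controls.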

[6] = NCI Yeast Anticancer Drug Screen. Data for the rad14 strain (AID 159);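 further: 0% = growth of vehicle-treated control cultures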; conditions: S. cerevisiae rad14 strain growth inhibition, hits give high values
Outline: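 Compound-treated yeast with a defined DNA-repair lesion; growth inhibition normalised to vehicle-treated cultures.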

[7] = NCI Yeast Anticancer Drug Screen. Data for the sgs1 mgt1 strain (AID 161);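 further: 0% = growth of cultures given vehicle only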; conditions: S. cerevisiae sgs1 mgt1 strain, hits give high values
Outline: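 Yeast cells carrying a defined DNA-repair defect were exposed to test compounds. Growth inhibition was measured relative to vehicle-treated controls.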

[8] = NCI Yeast Anticancer Drug Screen. Data for the CLN2oe strain (AID 163);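 further: 0% = growth of vehicle-only control cultures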; conditions: S. cerevisiae CLN2oe strain, hits give high values
Outline: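 Yeast cells carrying a defined cell-cycle control alteration were exposed to test compounds. Growth inhibition was scored against vehicle-treated control cultures.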

[9] = NCI Yeast Anticancer Drug Screen. Data for the cln2 rad14 strain (AID 165);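 further: 0% = growth equal to vehicle treated cultures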; conditions: S. cerevisiae cln2 rad14 strain, hits give high values
Outline: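 Yeast carrying cln2 and rad14 alterations (cell cycle control and DNA damage repair) were exposed to compounds. Growth inhibition was measured against vehicle-treated controls.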

[10] = NCI Yeast Anticancer Drug Screen. Data for the bub3 strain (AID 167); conditions: S. cerevisiae bub3 mutant strain, hits give high values
Outline: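 Growth of a checkpoint-deficient yeast mutant is measured after compound exposure. Values represent inhibition relative to vehicle.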

[11] = NCI Yeast Anticancer Drug Screen. Data for the wt2 strain (AID 169);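 further: 0% = growth of vehicle-treated yeast cultures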; conditions: S. cerevisiae wt2 strain growth inhibition, hits give high values
Outline: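 Yeast cells were exposed to test compounds, and growth inhibition was measured relative to vehicle-treated controls.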

[12] = NCI Yeast Anticancer Drug Screen. Data for the mlh1 strain (AID 171);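 further: 0% = growth of vehicle-treated control cultures of the same strain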; conditions: S. cerevisiae mlh1 strain growth inhibition, hits give high values
Outline: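 Yeast carrying a defined genetic alteration in DNA damage repair or cell cycle control were exposed to test compounds. Growth inhibition was measured relative to vehicle-treated controls.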

[13] = NCI Yeast Anticancer Drug Screen. Data for the sgs1 strain (AID 173);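 further: 0% = growth of vehicle-only control cultures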; conditions: S. cerevisiae sgs1 mutant, hits give high values
Outline: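 Yeast mutant strains carrying defined defects in DNA damage repair or cell cycle control were exposed to test compounds. Growth inhibition was scored against vehicle-treated controls.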

[14] = NCI Yeast Anticancer Drug Screen. Data for the mlh1 rad18 strain (AID 175); conditions: S. cerevisiae mlh1 rad18 strain growth inhibition, hits give high values
Outline: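 Growth inhibition of the yeast strain was measured after compound exposure and expressed relative to vehicle-treated controls. The strain carries defined defects in DNA damage repair.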

[15] = NCI Yeast Anticancer Drug Screen. Data for the rad18 strain (AID 177); conditions: S. cerevisiae rad18 mutant growth inhibition, hits give high values
Outline: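 Yeast carrying a defined DNA damage repair alteration were exposed to compounds. Growth inhibition was expressed relative to vehicle-treated controls.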

[16] = at 5.0 µM (retest, dose inferred, filed as 0.5)
[17] = at 50.0 µM (retest, dose inferred, filed as 5.0)

Measured: growth inhibition

Clc1cc(-c2ccccc2)nc2ccccc12
active: [1]; at 100.0 µM 75% | [2]; at 33.0 µM 77% | [2]; at 100.0 µM 90% | [3]; at 33.0 µM 80% | [3]; at 100.0 µM 97% | [4]; [17] 90% | [4]; at 50.0 µM 75.3% | [4]; at 100.0 µM 81% | [5]; [16] 77% | [5]; [17] 92% | [5]; at 100.0 µM 86% | [6]; at 100.0 µM 91% | [7]; [17] 88% | [9]; [17] 82% | [10]; [17] 93% | [10]; at 100.0 µM 93% | [11]; at 100.0 µM 86% | [12]; at 100.0 µM 95% | [13]; at 100.0 µM 82% | [14]; [17] 87% | [15]; at 100.0 µM 91%
inactive: [1]; at 1.2 µM 6% | [1]; at 3.7 µM -1% | [1]; at 11.0 µM 0% | [1]; at 33.0 µM 34% | [2]; at 1.2 µM 7% | [2]; at 3.7 µM 27% | [2]; at 11.0 µM 56% | [3]; at 1.2 µM 13% | [3]; at 3.7 µM 32% | [3]; at 11.0 µM 36% | [4]; at 1.2 µM 6% | [4]; at 3.7 µM 10% | [4]; [16] 68% | [4]; at 11.0 µM 2% | [4]; at 33.0 µM 36% | [5]; at 1.2 µM -18% | [5]; at 3.7 µM -8% | [5]; at 11.0 µM -14% | [5]; at 33.0 µM 33% | [5]; at 50.0 µM 44.4% | [6]; at 1.2 µM 1% | [6]; at 3.7 µM 2% | [6]; at 11.0 µM 1% | [6]; at 33.0 µM 46% | [7]; [16] -23% | [8]; at 1.2 µM 5% | [8]; at 3.7 µM 3% | [8]; at 11.0 µM -8% | [8]; at 33.0 µM 28% | [8]; at 100.0 µM 54% | [9]; [16] 40% | [10]; at 1.2 µM 11% | [10]; at 3.7 µM 23% | [10]; [16] 27% | [10]; at 11.0 µM 34% | [10]; at 33.0 µM 60% | [11]; at 1.2 µM -11% | [11]; at 3.7 µM -3% | [11]; at 11.0 µM 0% | [11]; at 33.0 µM 47% | [12]; at 1.2 µM 20% | [12]; at 3.7 µM 27% | [12]; at 11.0 µM 24% | [12]; at 33.0 µM 61% | [13]; at 1.2 µM -9% | [13]; at 3.7 µM -12% | [13]; at 11.0 µM -9% | [13]; at 33.0 µM 42% | [14]; [16] 47% | [14]; at 50.0 µM 31.4% | [15]; at 1.2 µM 16% | [15]; at 3.7 µM 9% | [15]; at 11.0 µM 25% | [15]; at 33.0 µM 59%
